Test results: PubChem BioAssay AID488969 (Vanderbilt High Throughput Screening Facility, 2010)
Whole data set: some 110,000 compounds, median “z-score” near -0.1, cut for the highest 2% near 2. The sample holds the highest values, similar compounds and a random draw of the others, so the mix is not that of the screen. Activity calls are given as the source filed them.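 Rule for the calls: active = z-score in the third read window above 3 or below -3; inactive = the rest.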

target: Metabotropic glutamate receptor 8 (Rattus norvegicus) (UniProt P70579); assay: mGluR8 Gi/Go-coupled signaling modulation – cell-based, rat, thallium flux, HTS, primary screen (AID 488969); details: HEK293 rat mGluR8, GIRK (G protein-gated inwardly rectifying potassium channel) thallium flux, FluoZin2; at 10 µM; stronger effect = higher value; submaximal glutamate (EC20) added with thallium
Sequence (P70579 whole entry, looked up): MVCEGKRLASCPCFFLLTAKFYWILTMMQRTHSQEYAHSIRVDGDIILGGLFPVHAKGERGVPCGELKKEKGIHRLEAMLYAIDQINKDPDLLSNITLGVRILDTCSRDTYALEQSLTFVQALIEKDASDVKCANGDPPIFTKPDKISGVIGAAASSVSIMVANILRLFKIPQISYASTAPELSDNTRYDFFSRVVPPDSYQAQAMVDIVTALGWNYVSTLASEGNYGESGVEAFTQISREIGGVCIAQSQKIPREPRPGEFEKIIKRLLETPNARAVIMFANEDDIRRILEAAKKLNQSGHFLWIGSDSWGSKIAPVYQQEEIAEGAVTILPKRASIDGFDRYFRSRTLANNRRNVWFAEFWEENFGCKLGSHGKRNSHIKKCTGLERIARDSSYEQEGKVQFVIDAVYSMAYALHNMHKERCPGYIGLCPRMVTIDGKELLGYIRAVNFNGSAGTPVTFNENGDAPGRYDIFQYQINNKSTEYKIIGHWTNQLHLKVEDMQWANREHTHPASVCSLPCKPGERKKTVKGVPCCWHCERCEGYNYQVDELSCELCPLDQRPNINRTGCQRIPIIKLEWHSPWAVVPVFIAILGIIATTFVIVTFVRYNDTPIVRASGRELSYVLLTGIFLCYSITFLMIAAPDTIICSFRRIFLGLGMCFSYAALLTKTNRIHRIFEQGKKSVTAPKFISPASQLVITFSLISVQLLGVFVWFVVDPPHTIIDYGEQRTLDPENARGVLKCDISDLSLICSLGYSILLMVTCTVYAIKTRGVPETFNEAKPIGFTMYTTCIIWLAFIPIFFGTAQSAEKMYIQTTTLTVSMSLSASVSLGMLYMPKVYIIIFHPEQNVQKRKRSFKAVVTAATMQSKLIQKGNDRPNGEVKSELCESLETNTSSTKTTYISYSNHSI

In order of falling z-score:
1. O=[N+]([O-])c1ccc(NC(=S)NCCc2ccccc2)cc1  2.91
2. O=C(OCC#CCSc1nnc(-c2ccncc2)o1)c1sc2ccccc2c1Cl  2.87
3. COc1cccc(C2=NN(C(=O)c3ccccc3)C(O)(C(F)(F)F)C2)c1 (stereo not drawn)  2.79
4. CCCCCC(=O)NC(=S)NNC(=O)c1ccc([N+](=O)[O-])cc1  2.66
5. CN(C)CCNc1oc(-c2cccc(Cl)c2)nc1C#N  2.54
6. Cc1ccc(NC(=O)c2ccc(C(C)(C)C)cc2)cc1[N+](=O)[O-]  2.5
7. Cc1cccc(C(=O)NNC(=O)C(=O)NC(C)(C)C)c1  2.45
8. Cc1ccc(C)c(NC(=O)c2cc(-c3ccccc3)nn2-c2ccccc2)c1  2.08
9. CN(C)CCNc1oc(COc2ccc(-c3ccccc3)cc2)nc1C#N  2.06
10. CCCCNC(=S)Nc1ccc([N+](=O)[O-])cc1  2
11. O=[N+]([O-])c1ccc(NC(=S)NCCc2ccc(F)cc2)cc1  1.65
12. CC(C)(C)NC(=O)C(=O)NNC(=O)c1ccccc1  1.57
13. CN(C)CCNc1oc(COc2ccc(Cl)cc2)nc1C#N  1.5
14. CN(C)CCCNc1oc(-c2ccc(Cl)cc2)nc1C#N  1.35
15. Cc1ccc(-c2nc3ccc(NS(=O)(=O)c4ccccc4)cc3[nH]2)o1  1.31
16. CCN(CC)CCCNc1oc(-c2cccc(Cl)c2)nc1C#N  1.31
17. Cc1ccc(NC(=O)c2cc(-c3ccccc3)nn2-c2ccccc2)cc1  1.28
18. CC(C)CCNC(=S)Nc1ccc([N+](=O)[O-])cc1  1.2
19. O=C(Nc1nc2ccccc2s1)c1cc(-c2ccccc2)nn1-c1ccccc1  1.18
20. CCOC(=O)c1c(NC(=O)C2C3C=CC(CC3)C2C(=O)O)sc(C)c1C (stereo not drawn)  0.959
21. Cc1ccccc1NC(=O)NCC1CCCO1 (stereo not drawn)  0.73
22. CCCCNC(=S)Nc1cc([N+](=O)[O-])ccc1C  0.706
23. CCOc1ccc(NC(=S)Nc2ccc(C)c([N+](=O)[O-])c2)cc1  0.652
24. O=C(COC(=O)[C@H](Cc1c[nH]c2ccccc12)NC(=O)c1ccc(Cl)cc1)Nc1ccc2c(c1)OCO2  0.558
25. Cc1ccc(NC(=O)c2cc(-c3ccccc3)nn2-c2ccccc2)c(Br)c1  0.496
26. CC(C)(C)c1ccc(C(=O)NNC(=O)C(=O)N2CCCCC2)cc1  0.478
27. Cc1ccc(N(CC(=O)N2CCOCC2)S(=O)(=O)c2ccccc2)cc1  0.464
28. OC(CNCC1CCCO1)Cn1c2ccc(Cl)cc2c2cc(Cl)ccc21 (stereo not drawn)  0.381
29. COc1ccc(C(=O)N2N=C(c3cccc(OC)c3)CC2(O)C(F)(F)F)cc1 (stereo not drawn)  0.326
30. CCc1nnc(NC(=O)c2cc(-c3ccccc3)nn2-c2ccccc2)s1  0.27
31. Cc1ccc(CNC(=S)Nc2ccc(C)c([N+](=O)[O-])c2)cc1  0.255
32. COc1ccc(NC(=O)Cn2c(=O)n(CC(=O)NCc3ccco3)c(=O)c3ccccc32)cc1  0.213
33. COc1ccc(-c2noc(-c3ccccc3C(=O)Nc3cccnc3)n2)cc1OC  0.205
34. CC(C)CC(=O)NC(=S)NNC(=O)c1ccc([N+](=O)[O-])cc1  0.187
35. OC(CNCc1ccco1)Cn1c2ccc(Br)cc2c2cc(Br)ccc21 (stereo not drawn)  0.138
36. O=C1CCCc2c1[nH]c1ccc(CN3CCCCC3)cc21  0.129
37. O=[N+]([O-])c1ccc(NC(=S)NCCc2ccc(Cl)cc2)cc1  0.129
38. O=C(N/N=C/c1ccncc1)c1cc(Br)ccc1OCc1ccccc1  0.109
39. Cc1nc(C)c(C(=O)N/N=C/c2cn(C)c3ccccc23)s1  0.0943
40. CC(C)N1CCC(=NNc2ccc(S(=O)(=O)N3CCOCC3)cc2[N+](=O)[O-])CC1  0.0912
41. CCC(C)NS(=O)(=O)c1ccc(NC(=O)c2ccc([N+](=O)[O-])cc2Cl)cc1 (stereo not drawn)  0.0866
42. CCOC(=O)c1c(N)sc2c1CCC(CC)C2 (stereo not drawn)  0.0842
43. COc1cccc(C(=O)N2N=C(c3cccc(OC)c3)CC2(O)C(F)(F)F)c1 (stereo not drawn)  0.00352
44. Cc1ccc2[nH]c(=O)c(C(c3nnnn3C(C)(C)C)N3CCN(C(=O)c4ccco4)CC3)cc2c1 (stereo not drawn)  -0.0115
45. Cc1cccc(C(=O)NNC(=O)c2ccccc2)c1  -0.0133
46. C=CCN1C(=O)C2C(C(=O)NC3CCCCC3)C3C=CC2(O3)C1C(=O)NC1CCCC1 (stereo not drawn)  -0.014
47. CCCCn1c(S(=O)(=O)O)nc2ccccc21  -0.0451
48. CC(C)C(=O)Nc1cccc(NC(=S)NC(=O)c2ccc([N+](=O)[O-])cc2)c1  -0.0455
49. O=C(Nc1ccc(OC(F)(F)F)cc1)c1n[nH]c(Cn2cncn2)n1  -0.0524
50. CCOC(=O)c1nn(-c2ccccc2)c(=O)cc1SC(C)C  -0.0576
51. Cc1cc(=O)[nH]c(-n2nc(C)c(Oc3ccccc3O)c2C)n1  -0.0623
52. COC(=O)NNC(=O)c1cccc(C)c1  -0.067
53. O=C(NC(=S)NCC1CCCO1)c1ccc([N+](=O)[O-])cc1 (stereo not drawn)  -0.067
54. O=C(CNC(=S)NC(=O)c1ccc(F)cc1)c1ccccc1  -0.0791
55. O=C(NC(=S)NCCN1CCOCC1)c1ccc(F)cc1  -0.084
56. O=C(OCC#CCSc1nnc(-c2ccncc2)o1)c1cccs1  -0.0957
57. CC(=O)Nc1ccc(NC(=S)NC(=O)c2ccc([N+](=O)[O-])cc2)cc1  -0.11
58. CCOC(=O)c1nn(-c2ccc(F)cc2)c2nc(Nc3ccccc3)cc(=O)n12  -0.123
59. Cc1ccc(NC(=O)c2ccncc2)cc1[N+](=O)[O-]  -0.142
60. CCc1cc2c(N[C@@H](Cc3c[nH]c4ccccc34)C(=O)O)ncnc2s1  -0.16
61. N#CCc1ccc(C(=O)c2ccccc2)s1  -0.167
62. COc1ccc(/C=N/NC(=O)CSc2nnc(CCCc3ccc(OC)c(C)c3)o2)cc1  -0.18
63. CCOc1ccc(C(=O)NC(=S)Nc2ccc(NC(=O)c3ccco3)c(C)c2)cc1[N+](=O)[O-]  -0.187
64. COc1nccnc1NS(=O)(=O)c1ccc(N=Cc2c(C)[nH]n(-c3ccccc3)c2=O)cc1  -0.188
65. CCOc1ccc2ccccc2c1/C=N/NC(=O)CNC(=O)Cc1ccccc1  -0.191
66. CCOC(=O)N1CCC(N2C(=O)c3cc(C(=O)NC4CCCCC4)ccc3C2O)CC1 (stereo not drawn)  -0.198
67. Cc1ccc(OCCNC(=O)/C=C/c2ccccc2)cc1C  -0.203
68. CCCCCCCC(=O)NNC(=O)c1ccc([N+](=O)[O-])cc1  -0.209
69. Cc1ccc(S(=O)(=O)N(C)C)cc1NC(=O)CCNC(=O)c1ccccc1Cl  -0.212
70. CCN(CC)CCCNc1oc(-c2ccc(OC)c(OC)c2)nc1C#N  -0.222
71. C=CCOn1c(=O)c(-c2ccc(OC)c(OC)c2)[n+]([O-])c2ccccc21  -0.224
72. CCC(C)Cn1c(S(=O)(=O)O)nc2ccccc21 (stereo not drawn)  -0.238
73. CCOCCc1nnc(NC(=O)c2cccc(F)c2)s1  -0.243
74. CCOC(=O)c1c(NC(=O)C2C3CCC(O3)C2C(=O)O)sc(C)c1-c1ccc(C)cc1 (stereo not drawn)  -0.26
75. CN(CC(=O)Nn1cnnc1)S(=O)(=O)c1ccccc1  -0.262
76. CCOc1c2ccc(C(=O)NCc3ccc4c(c3)OCO4)cc2nn1CCOC  -0.276
77. CN(C)c1ccc(NC(=O)c2ccc([N+](=O)[O-])cc2Cl)cc1  -0.282
78. CN(CC(=O)Nc1ccncc1)S(=O)(=O)c1ccc(Br)cc1  -0.284
79. COC(=O)C(C)Sc1nnc(-c2ccncc2)o1 (stereo not drawn)  -0.297
80. Cn1c(SCCOc2ccccc2Cl)nnc1-c1cccs1  -0.314
81. CCOC(=O)N1CCC(N2C(=O)c3ccc(C(=O)NCc4ccco4)cc3C2=O)CC1  -0.36
82. Cc1ccc(NC(=O)CCC(=O)NNC(=O)COc2ccccc2)c(C)c1  -0.385
83. CCCC(=O)NC(=S)NNC(=O)c1ccc([N+](=O)[O-])cc1  -0.394
84. CC1Cc2ccccc2N1C(=O)Cc1cccs1 (stereo not drawn)  -0.395
85. Cc1sc(NC(=O)C2C3CCC(O3)C2C(=O)O)c(C(=O)OC(C)C)c1-c1ccc(Cl)cc1 (stereo not drawn)  -0.429
86. COc1ccc(CCNc2oc(COc3ccccc3)nc2C#N)cc1  -0.509
87. O=C(OCC#CCSc1nnc(-c2ccccc2)o1)c1cccs1  -0.745
88. O=C(CN(Cc1ccccc1)C1=NCCS1)c1ccccc1  -0.754
89. CN(C)CCCNc1oc(-c2cccc(Cl)c2)nc1C#N  -0.825
90. O=S(=O)(Nc1ccc2nc(-c3ccc(Br)o3)[nH]c2c1)c1ccccc1  -0.849
91. O=C(Nc1ccc2nc(-c3ccc(Br)o3)[nH]c2c1)c1cccs1  -0.969
92. CC(C)Sc1nc2c(c(=O)n1-c1ccc(F)cc1)SCC2  -0.98
93. Cc1ccc([N+](=O)[O-])cc1NC(=O)c1ccc(C(C)(C)C)cc1  -1.53
94. CC(C)CC(=O)N1CCN(S(=O)(=O)c2ccc3ccccc3c2)CC1  -1.99

O=S(=O)(Nc1ccc2nc(C(F)(F)F)[nH]c2c1)c1ccccc1 was tested, and the z-score was 4.74 (active).
CC(C)CCn1c(S(=O)(=O)O)nc2ccccc21 was tested, and the z-score was 3.16 (active).
For CC(=O)c1sc(NC(=O)c2cc(-c3ccccc3)nn2-c2ccccc2)nc1C, the z-score was 3 (active).
In the case of CCCCN(CCCC)S(=O)(=O)c1ccc(NC(=O)c2ccc([N+](=O)[O-])cc2Cl)cc1, the z-score is reported as 3.01 (active).
For CN(CC(=O)Nn1cnnc1)S(=O)(=O)c1ccc(Br)cc1, the z-score was 4.35 (active).
Cc1ccc(-c2c(C)sc(NC(=O)C3C4CCC(O4)C3C(=O)O)c2C(=O)OC(C)C)cc1 (stereo not drawn) was tested, and the z-score was 4.99 (active).
CCOC(=O)c1c(NC(=O)C2C3C=CC(C3)C2C(=O)O)sc2c1CCC(CC)C2 (stereo not drawn) was tested, and the z-score was 3.71 (active).
In the case of CC(C)(C)NC(=O)C(=O)NNC(=O)c1ccc(C(C)(C)C)cc1, the z-score is reported as 5.3 (active).
For OC(CNCC1CCCO1)Cn1c2ccc(Br)cc2c2cc(Br)ccc21 (stereo not drawn), the z-score was 3.72 (active).
For COc1ccc(-c2nc(C#N)c(NCCCN(C)C)o2)cc1OC, the z-score was 11.2 (active).
For Cc1ccc(NC(=S)NCc2ccccc2)cc1[N+](=O)[O-], the z-score was 3.51 (active).
For CC(C)CNC(=S)NC(=O)c1ccc(F)cc1, the z-score was 7.84 (active).
For CC(C)CNC(=S)NC(=O)c1ccc([N+](=O)[O-])cc1, the z-score was 6.28 (active).
With CCCCNC(=S)NC(=O)c1ccc([N+](=O)[O-])cc1 the z-score was 7.01 (active).
